Reference: the supplement of paper PMC7411054

How the values were obtained:
Assay in all cases: phenotypically active (imaging signature differs from DMSO and reproducible) at any of 0.3-9 uM (binary (1 = active, 0 = inactive)); higher = active
Details in all cases: treatment time: 24 h
A549-ACTB-RAB5A = system: A549-ACTB-RAB5A
Outline: (§1)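 After 24 h at 0.3, 1, 3 or 9 µM, with four wells per treatment, fifteen gene-edited A549, HepG2 and WPMY1 reporter lines carrying BFP, GFP and RFP/FusionRed were imaged live. Each well's live-cell features were expressed relative to solvent control wells. Deviation required ≥3 of 4 wells past the 95th percentile of control Euclidean distances, and reproducibility a median replicate Pearson correlation over the 95th percentile of non-replicates. Phenotypic activity rested on both.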

A549-CANX-COX4 = system: A549-CANX-COX4
Outline: as §1

A549-GM130-SQSTM1 = system: A549-GM130-SQSTM1
Outline: as §1

A549-TP53BP1-CLTA = system: A549-TP53BP1-CLTA
Outline: as §1

A549-TUBA1B-RELA = system: A549-TUBA1B-RELA
Outline: as §1

HepG2-ACTB-RAB5A = system: HepG2-ACTB-RAB5A
Outline: as §1

HepG2-CANX-COX4 = system: HepG2-CANX-COX4
Outline: as §1

HepG2-GM130-SQSTM1 = system: HepG2-GM130-SQSTM1
Outline: as §1

HepG2-TP53BP1-CLTA = system: HepG2-TP53BP1-CLTA
Outline: as §1

HepG2-TUBA1B-RELA = system: HepG2-TUBA1B-RELA
Outline: as §1

WPMY1-ACTB-RAB5A = system: WPMY1-ACTB-RAB5A
Outline: as §1

WPMY1-CANX-COX4 = system: WPMY1-CANX-COX4
Outline: as §1

WPMY1-GM130-SQSTM1 = system: WPMY1-GM130-SQSTM1
Outline: as §1

WPMY1-TP53BP1-CLTA = system: WPMY1-TP53BP1-CLTA
Outline: as §1

WPMY1-TUBA1B-RELA = system: WPMY1-TUBA1B-RELA
Outline: as §1

Measured: phenotypically active

Cc1n[nH]c(=O)[nH]c1=O [Azathymine, 6]
inactive: A549-ACTB-RAB5A 0 | A549-CANX-COX4 0 | A549-GM130-SQSTM1 0 | A549-TP53BP1-CLTA 0 | A549-TUBA1B-RELA 0 | HepG2-ACTB-RAB5A 0 | HepG2-CANX-COX4 0 | HepG2-GM130-SQSTM1 0 | HepG2-TP53BP1-CLTA 0 | HepG2-TUBA1B-RELA 0 | WPMY1-ACTB-RAB5A 0 | WPMY1-CANX-COX4 0 | WPMY1-GM130-SQSTM1 0 | WPMY1-TP53BP1-CLTA 0 | WPMY1-TUBA1B-RELA 0

CN(C)CCc1c[nH]c2ccc(C[C@H]3COC(=O)N3)cc12 [zolmitriptan]
inactive: A549-ACTB-RAB5A 0 | A549-CANX-COX4 0 | A549-GM130-SQSTM1 0 | A549-TP53BP1-CLTA 0 | A549-TUBA1B-RELA 0 | HepG2-ACTB-RAB5A 0 | HepG2-CANX-COX4 0 | HepG2-GM130-SQSTM1 0 | HepG2-TP53BP1-CLTA 0 | HepG2-TUBA1B-RELA 0 | WPMY1-ACTB-RAB5A 0 | WPMY1-CANX-COX4 0 | WPMY1-GM130-SQSTM1 0 | WPMY1-TP53BP1-CLTA 0 | WPMY1-TUBA1B-RELA 0

CCOC(=O)C(C)(C)Oc1ccc(Cl)cc1 [Clofibrate]
inactive: A549-ACTB-RAB5A 0 | A549-CANX-COX4 0 | A549-GM130-SQSTM1 0 | A549-TP53BP1-CLTA 0 | A549-TUBA1B-RELA 0 | HepG2-ACTB-RAB5A 0 | HepG2-CANX-COX4 0 | HepG2-GM130-SQSTM1 0 | HepG2-TP53BP1-CLTA 0 | HepG2-TUBA1B-RELA 0 | WPMY1-ACTB-RAB5A 0 | WPMY1-CANX-COX4 0 | WPMY1-GM130-SQSTM1 0 | WPMY1-TP53BP1-CLTA 0 | WPMY1-TUBA1B-RELA 0

C[C@]12CC[C@@H]3c4ccc(O)cc4CC[C@H]3[C@@H]1CCC2=O [estrone]
inactive: A549-ACTB-RAB5A 0 | A549-CANX-COX4 0 | A549-GM130-SQSTM1 0 | A549-TP53BP1-CLTA 0 | A549-TUBA1B-RELA 0 | HepG2-ACTB-RAB5A 0 | HepG2-CANX-COX4 0 | HepG2-GM130-SQSTM1 0 | HepG2-TP53BP1-CLTA 0 | HepG2-TUBA1B-RELA 0 | WPMY1-ACTB-RAB5A 0 | WPMY1-CANX-COX4 0 | WPMY1-GM130-SQSTM1 0 | WPMY1-TP53BP1-CLTA 0 | WPMY1-TUBA1B-RELA 0

COc1c2c(cc3oc(CO)cc(=O)c13)O[C@@H](C(C)(C)O)C2 [Cimifugin]
inactive: A549-ACTB-RAB5A 0 | A549-CANX-COX4 0 | A549-GM130-SQSTM1 0 | A549-TP53BP1-CLTA 0 | A549-TUBA1B-RELA 0 | HepG2-ACTB-RAB5A 0 | HepG2-CANX-COX4 0 | HepG2-GM130-SQSTM1 0 | HepG2-TP53BP1-CLTA 0 | HepG2-TUBA1B-RELA 0 | WPMY1-ACTB-RAB5A 0 | WPMY1-CANX-COX4 0 | WPMY1-GM130-SQSTM1 0 | WPMY1-TP53BP1-CLTA 0 | WPMY1-TUBA1B-RELA 0

C[C@@H]1C(=O)O[C@H]2C[C@@]34[C@H]5C[C@@H](C(C)(C)C)[C@]36[C@@H](OC(=O)[C@@H]6O)O[C@@]4(C(=O)O5)[C@]21O [Ginkgolide A]
inactive: A549-ACTB-RAB5A 0 | A549-CANX-COX4 0 | A549-GM130-SQSTM1 0 | A549-TP53BP1-CLTA 0 | A549-TUBA1B-RELA 0 | HepG2-ACTB-RAB5A 0 | HepG2-CANX-COX4 0 | HepG2-GM130-SQSTM1 0 | HepG2-TP53BP1-CLTA 0 | HepG2-TUBA1B-RELA 0 | WPMY1-ACTB-RAB5A 0 | WPMY1-CANX-COX4 0 | WPMY1-GM130-SQSTM1 0 | WPMY1-TP53BP1-CLTA 0 | WPMY1-TUBA1B-RELA 0

Cc1[nH]c(=O)c(C#N)cc1-c1ccncc1 [Milrinone]
inactive: A549-ACTB-RAB5A 0 | A549-CANX-COX4 0 | A549-GM130-SQSTM1 0 | A549-TP53BP1-CLTA 0 | A549-TUBA1B-RELA 0 | HepG2-ACTB-RAB5A 0 | HepG2-CANX-COX4 0 | HepG2-GM130-SQSTM1 0 | HepG2-TP53BP1-CLTA 0 | HepG2-TUBA1B-RELA 0 | WPMY1-ACTB-RAB5A 0 | WPMY1-CANX-COX4 0 | WPMY1-GM130-SQSTM1 0 | WPMY1-TP53BP1-CLTA 0 | WPMY1-TUBA1B-RELA 0

CC(C)(Oc1ccc(C2CC2(Cl)Cl)cc1)C(=O)O (stereo not given) [ciprofibrate]
inactive: A549-ACTB-RAB5A 0 | A549-CANX-COX4 0 | A549-GM130-SQSTM1 0 | A549-TP53BP1-CLTA 0 | A549-TUBA1B-RELA 0 | HepG2-ACTB-RAB5A 0 | HepG2-CANX-COX4 0 | HepG2-GM130-SQSTM1 0 | HepG2-TP53BP1-CLTA 0 | HepG2-TUBA1B-RELA 0 | WPMY1-ACTB-RAB5A 0 | WPMY1-CANX-COX4 0 | WPMY1-GM130-SQSTM1 0 | WPMY1-TP53BP1-CLTA 0 | WPMY1-TUBA1B-RELA 0

CCCN(CCC)CCc1cccc2c1CC(=O)N2 [ropinirole]
inactive: A549-ACTB-RAB5A 0 | A549-CANX-COX4 0 | A549-GM130-SQSTM1 0 | A549-TP53BP1-CLTA 0 | A549-TUBA1B-RELA 0 | HepG2-ACTB-RAB5A 0 | HepG2-CANX-COX4 0 | HepG2-GM130-SQSTM1 0 | HepG2-TP53BP1-CLTA 0 | HepG2-TUBA1B-RELA 0 | WPMY1-ACTB-RAB5A 0 | WPMY1-CANX-COX4 0 | WPMY1-GM130-SQSTM1 0 | WPMY1-TP53BP1-CLTA 0 | WPMY1-TUBA1B-RELA 0

CC(C)[N+](C)(CCOC(=O)C1c2ccccc2Oc2ccccc21)C(C)C [propantheline]
inactive: A549-ACTB-RAB5A 0 | A549-CANX-COX4 0 | A549-GM130-SQSTM1 0 | A549-TP53BP1-CLTA 0 | A549-TUBA1B-RELA 0 | HepG2-ACTB-RAB5A 0 | HepG2-CANX-COX4 0 | HepG2-GM130-SQSTM1 0 | HepG2-TP53BP1-CLTA 0 | HepG2-TUBA1B-RELA 0 | WPMY1-ACTB-RAB5A 0 | WPMY1-CANX-COX4 0 | WPMY1-GM130-SQSTM1 0 | WPMY1-TP53BP1-CLTA 0 | WPMY1-TUBA1B-RELA 0

NCCCC(O)(P(=O)(O)O)P(=O)(O)O [alendronate]
inactive: A549-ACTB-RAB5A 0 | A549-CANX-COX4 0 | A549-GM130-SQSTM1 0 | A549-TP53BP1-CLTA 0 | A549-TUBA1B-RELA 0 | HepG2-ACTB-RAB5A 0 | HepG2-CANX-COX4 0 | HepG2-GM130-SQSTM1 0 | HepG2-TP53BP1-CLTA 0 | HepG2-TUBA1B-RELA 0 | WPMY1-ACTB-RAB5A 0 | WPMY1-CANX-COX4 0 | WPMY1-GM130-SQSTM1 0 | WPMY1-TP53BP1-CLTA 0 | WPMY1-TUBA1B-RELA 0

CCC1(c2ccccc2)C(=O)NCNC1=O [primidone]
inactive: A549-ACTB-RAB5A 0 | A549-CANX-COX4 0 | A549-GM130-SQSTM1 0 | A549-TP53BP1-CLTA 0 | A549-TUBA1B-RELA 0 | HepG2-ACTB-RAB5A 0 | HepG2-CANX-COX4 0 | HepG2-GM130-SQSTM1 0 | HepG2-TP53BP1-CLTA 0 | HepG2-TUBA1B-RELA 0 | WPMY1-ACTB-RAB5A 0 | WPMY1-CANX-COX4 0 | WPMY1-GM130-SQSTM1 0 | WPMY1-TP53BP1-CLTA 0 | WPMY1-TUBA1B-RELA 0
